aSyn rescue: inhibitors of alpha-synuclein toxicity in yeast | 370,000 compounds, 0.14% hits | Potency, µM (titrated, usually from 46.1 µM), for the others: at the top dose growth rescue (activation), most hits filed as activators | AID 652106 | Yeast expressing alpha-synuclein, growth rescue, BacTiter-Glo, 24 h; further: % of control where 0% means no effect; nearly all actives have a fitted effect of over 65% in size
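Screening used galactose-induced yeast with toxic alpha-synuclein levels, exposed to compound for 24 hr at 30 deg C. Cell growth, read with BacTiter-Glo luminescence, gave the measured signal.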
Abeta yeast res: A-beta toxicity reversal in yeast | yeast expressing A-beta42, growth rescue, OD600, 48 h; response scale: 0% DMSO, 100% iron-clioquinol control | Potency, µM (highest dose often 46.1 µM), most hits filed as activators | 410,000 compounds, 0.063% hits | AID 1347071; further: nearly all actives have a fitted effect of over 55% in size
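Yeast A-beta toxicity model in growth medium with pinned compounds, 48 h at 30 C; growth read as absorbance at 600 nm. Normalized to FeCl3/clioquinol equimolar mix (positive) and DMSO (negative).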
Mito fusion yeast: mitochondrial division inhibition or fusion activation; S. cerevisiae fusion-defective mutant growth rescue, CellTiterGlo 48 h; Potency, µM (doses to about 46.1 µM), inactives show at the top dose growth rescue (activation), usual class: activators; 320,000 compounds, 0.23% hits; further: % of control where 0% means no effect; nearly all actives have a fitted effect of over 45% in size
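Read-out: ATP-based luminescence (CellTiterGlo, 10 min ambient) reporting growth of fusion-defective ts yeast after 48 hours at 37C on glycerol/ethanol YPEG medium in the presence of compound.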
FUS yeast rescue: FUS proteinopathy suppression in yeast; S. cerevisiae FUS-expressing, growth rescue, OD600, 24 h; Potency, µM (titrated, usually from 76.6 µM), most hits filed as activators; 390,000 compounds, 0.24% hits; AID 1347120;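 further: plate controls were DMSO vehicle for no effect and reference control for full effect; nearly all actives have a fitted effect of over 55% in size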
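Galactose (2%) drives FUS expression in yeast precultured in raffinose; seeding density OD 0.005. Test compounds incubated 24hr at 30C and 99% humidity before absorbance at 600 nm was measured.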
TDP-43 yeast inh: TDP-43 toxicity inhibition in yeast; TDP-43 expressing yeast growth rescue, BacTiter-Glo, 24 h; Potency, µM (top dose mostly 46.1 µM), for the others: at the highest dose growth rescue (activation), most hits filed as activators; 410,000 compounds, 1.8% hits; AID 652104; further: % of control where 0% means no effect; nearly all actives have a fitted effect of over 50% in size
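Yeast cells expressing TDP-43 under galactose induction are exposed to compounds for 24 hr at 30 deg C. BacTiter-Glo luminescence measures growth, so protective compounds score as activators.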
Starred values were filed as active, the others as inactive; i = inactive; ? = inconclusive; · = no result shown; ! = a repeat was not active; [ ] = dose if it differs, or a comment. The list is not random: actives were taken first. Their share in the collection is about 2.2%. The call rests on the fitted dose curve; in most records, active means well fitted curve in the direction sought with a large enough effect; inconclusive means small, poorly fitted or top-dose-only effect, or another doubt; inactive means no such curve, though single readings can be large; an effect the other way counts as inactive or inconclusive. Potency means the concentration at half of the fitted maximal effect.

SMILES	aSyn rescue	Abeta yeast res	Mito fusion yeast	FUS yeast rescue	TDP-43 yeast inh
CC(C)Cn1c(=O)c2sccc2n2c(CCCC(=O)NCC(C)c3ccccc3)nnc12 (stereo not drawn)	·	i	·	i	15%
CCOC(=O)c1c(N)sc(C(N)=O)c1C	2%	i	7%	i	13%
Cc1ccc(-n2nnc(-c3nc(-c4cccs4)no3)c2N)c(C)c1	·	i	·	i	43%
Cc1cccc(N2CCN(C(=O)c3ccccn3)CC2C)c1 (stereo not drawn)	15%	i	-5%	i	·
O=C(C1CCCN(S(=O)(=O)c2ccccc2F)C1)N1CCN(Cc2ccccc2)CC1 (stereo not drawn)	·	·	·	i	·
CC1(C)SC2c3ccccc3C(=O)N2[C@@H]1C(=O)NC1CC1 (stereo partly drawn)	-5%	i	18%	i	1.3µM*
Cc1ccccc1OCC(=O)NNC(=S)NC(=O)c1ccccc1[N+](=O)[O-]	0%	i	-9%	i	0%
COc1cccc(C(O)c2nc(-c3ccccc3OC)cs2)c1 (stereo not drawn)	?	i	·	i	22µM*
OCc1ccc(-c2nn(Cc3ccccc3)c3ccccc23)o1	4µM*	i	21µM*!	i	4%
CC(C)CCN1C(=O)N(c2ccccc2)C(=O)C1CC(=O)Nc1ccc(Cl)cc1 (stereo not drawn)	·	i	·	i	-1%
Oc1oc(-c2ccco2)nc1C=Nc1cccc(Cl)c1	-12%	i	-6%	i	28%
CC(=O)c1cccc(NC(=O)Nc2sc3nc4n(c(=O)c3c2C)CCC(C)CC4)c1 (stereo not drawn)	·	i	·	i	11%
CS(=O)(=O)Nc1cccc(NC(=O)c2cccc3c(-c4ccc(F)c(F)c4)coc23)c1	0%	i	·	20µM*	10%
Cc1ccc(NC(=S)c2ccccc2)cc1	-2%	i	15%	i	11µM*
Cc1cccc(NC(=O)c2ccc(N3CCOCC3)c([N+](=O)[O-])c2)n1	2%	i	3%	i	?
Cc1ccc(NC(=S)N2CCC(c3ccc(C)cc3)C2)cc1 (stereo not drawn)	-12%	?	-2%	i	18µM*
O=c1oc2c(CN3CCOCC3)c(O)ccc2cc1-c1ccc(Cl)cc1	·	i	·	i	13µM*
COc1cccc(-c2nc(S(=O)(=O)c3ccccc3)c(N3CCC(C)CC3)o2)c1	·	i	·	i	17%
CN(C(=O)CSc1ncnc2sccc12)C1CCCCC1	1%	i	5%	·	?
CCc1cccc(C)c1NC(=O)CSc1nc2c(c(=O)[nH]1)CCC2	·	i	·	i	10%
COc1ccc(Br)cc1CN(C)C(=O)CNC(=O)c1ccc2ccccc2c1	-6%	i	-9%	i	22µM*
COc1ccc(NC(=O)C2CCN(C(=O)c3sc4nc[nH]c(=O)c4c3C)CC2)cc1Cl	·	i	·	i	-5%
COc1ccccc1N1CCN(CCN(C(=O)C2CCCCC2)c2ccccn2)CC1	3%	i	-37%	i	15%
COc1ccc(-c2nc3scc(CCNS(=O)(=O)c4ccc(Oc5ccccc5)cc4)n3n2)cc1OC	·	i	·	i	14%
Cc1cccc(Nc2cc(C)nc3nc(Cc4ccc(Cl)cc4)nn23)c1	·	i	·	i	?
SMILES	aSyn rescue	Abeta yeast res	Mito fusion yeast	FUS yeast rescue	TDP-43 yeast inh
CCn1nc(-c2ccccc2C)nc2c(=O)n(C)c(=O)nc1-2	-76%	·	·	·	·
COc1cccc(CNC(=O)c2cc(C3CC3)nc3c2cnn3C(C)C)c1	1%[1.84 µM]	i	15%	?	18µM*
CSc1nc2ccc(NS(=O)(=O)c3ccc([N+](=O)[O-])cc3)cc2s1	-1%	i	8%	i	?
Cc1cccc(N2CCN(C(=O)Cn3c(C)c4cnn(-c5ccccc5)c(=O)c4c3C)CC2)c1C	·	i	·	?	21%
COc1ccc(CNC(=O)C(c2ccc(C)cc2)N(Cc2cccs2)C(=O)c2ccc3c(c2)OCCO3)cc1 (stereo not drawn)	-6%	i	3%	5µM*	-23%
COc1ccccc1Nc1nn2c(=O)c3ccc(C(=O)NCCc4ccccc4)cc3nc2s1	·	i	·	i	11%
CCN(CC)C(=O)CC[C@@H]1CC[C@]2(CCCN(S(C)(=O)=O)C2)O1	·	·	·	i	·
O=C(NCCc1ccccc1F)c1cc2ccccn2n1	·	·	·	i	·
O/N=C1\CCCc2ccc3ccccc3c21	12%	i	-2%	i	11µM*
O=C(CSc1ncnc2ccccc12)NCC(=O)c1ccccc1	23%	?	13%	i	13µM*
COC(=O)[C@]12C[C@H](CC(=O)NCC3CCCCC3)C(=O)N(CCc3ccc(OC)c(OC)c3)C1=C[C@H](COCc1ccccc1)O[C@@H]2C	·	·	·	10µM*	·
Cc1cc(-n2c(C)cc(C(=S)N3CCOCC3)c2C)ccc1Br	-2%	i	29%	·	20µM*
O=C(CSc1nnc(-c2ccccc2)n1-c1ccc(Cl)cc1)Nc1ccc2cn[nH]c2c1	·	·	·	i	·
O=C1CN(CCN2CC(=O)NC(=O)C2)CC(=O)N1	2%	·	·	·	·
O=C(Nc1ccccc1N1CCOCC1)c1ccc([N+](=O)[O-])o1	-16%	i	-1%	i	10%
Cc1ccc(NC(=O)c2c(NC(=O)C(F)(F)F)sc3c2CCCCC3)cc1	·	i	·	i	21%
CCOc1cc(-c2nc(C)c(C(C)=O)n2O)ccc1OCC(=O)Nc1ccc(F)cc1	-4%	i	0%	i	14µM*
O=C1CCC(=O)N1c1ccc(NCc2ccccc2Cl)c([N+](=O)[O-])c1	7%	i	6%	i	22µM*
O=C(COC(=O)c1ccccc1Br)Nc1ccc(F)cc1	0%	i	-3%	i	?
O=C(NCc1ccccc1)OCCN1C(=O)CCC12CCC(c1ccccc1)CC2 (stereo not drawn)	·	·	·	i	·
Cc1nc(N2CCCC2)ncc1C(=O)NCc1ccccc1Cl	·	i	·	i	35µM*
Cc1ccc(CSc2ccc3nnc(-c4ccccn4)n3n2)cc1	-1%	i	-5%	i	20µM*
COc1ccc(OC)c(NC(=O)c2nc(S(=O)(=O)Cc3ccc(F)cc3)ncc2Cl)c1	·	i	·	i	3.2µM*
Cc1nc(Cl)c(C(=O)NC(=O)NCc2ccccc2)c(C)c1Cl	21%	i	14%	i	14µM*
CC(C)N(Cc1nnc(-c2ccccc2Cl)o1)C(=O)COc1cccc(Cl)c1	0%	i	·	i	4%
c1cnc(SCCOc2cccc3ccccc23)nc1	-5%	i	15%	i	11µM*
CC(=O)CSc1ncnc2sc3c(c12)CCC3	?	i	-2%	i	25µM*
COC(=O)c1cccc2c1-c1ccccc1/C2=N\NC(N)=O	18%	i	10%	i	-2%
COc1ccc2nc(N3C(=O)CC(C(C)c4ccccc4)C3=O)sc2c1 (stereo not drawn)	1%	i	-9%	·	11µM*
